Compound activity deposited in PubChem BioAssay by several laboratories.
Rows were chosen to be rich in hits. Some 5.1% of all compounds tested hit in one or more screens of this group.
GRIN3A LBD mod: modulators (binders) of human NR3A ligand-binding domain | NR3A LBD differential scanning fluorimetry, Tm shift; 0% = protein alone, 100% = glycine-bound protein | Tm shift relative to glycine control, % at 25 µM | 340,000 compounds, 2.5% hits | AID 1259313;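 active means melting temperature shift of at least 10% of the positive control shift, at one fixed dose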
ANO1 block: mouse TMEM16A channel inhibition, primary screen. Q8BHY3. HEK293 TMEM16A/YFP iodide influx fluorescence, ionomycin. normalized B-score (activity score, 25-100; higher = stronger inhibition) at 10 µM. 310,000 compounds, 1.2% hits;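 active means ratio plate-corrected score three or more library SD toward inhibition, starting fluorescence score within five deviations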;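 further: score derived from kinetic fluorescence span divided by baseline fluorescence per well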
Target sequence (Q8BHY3 whole entry, looked up): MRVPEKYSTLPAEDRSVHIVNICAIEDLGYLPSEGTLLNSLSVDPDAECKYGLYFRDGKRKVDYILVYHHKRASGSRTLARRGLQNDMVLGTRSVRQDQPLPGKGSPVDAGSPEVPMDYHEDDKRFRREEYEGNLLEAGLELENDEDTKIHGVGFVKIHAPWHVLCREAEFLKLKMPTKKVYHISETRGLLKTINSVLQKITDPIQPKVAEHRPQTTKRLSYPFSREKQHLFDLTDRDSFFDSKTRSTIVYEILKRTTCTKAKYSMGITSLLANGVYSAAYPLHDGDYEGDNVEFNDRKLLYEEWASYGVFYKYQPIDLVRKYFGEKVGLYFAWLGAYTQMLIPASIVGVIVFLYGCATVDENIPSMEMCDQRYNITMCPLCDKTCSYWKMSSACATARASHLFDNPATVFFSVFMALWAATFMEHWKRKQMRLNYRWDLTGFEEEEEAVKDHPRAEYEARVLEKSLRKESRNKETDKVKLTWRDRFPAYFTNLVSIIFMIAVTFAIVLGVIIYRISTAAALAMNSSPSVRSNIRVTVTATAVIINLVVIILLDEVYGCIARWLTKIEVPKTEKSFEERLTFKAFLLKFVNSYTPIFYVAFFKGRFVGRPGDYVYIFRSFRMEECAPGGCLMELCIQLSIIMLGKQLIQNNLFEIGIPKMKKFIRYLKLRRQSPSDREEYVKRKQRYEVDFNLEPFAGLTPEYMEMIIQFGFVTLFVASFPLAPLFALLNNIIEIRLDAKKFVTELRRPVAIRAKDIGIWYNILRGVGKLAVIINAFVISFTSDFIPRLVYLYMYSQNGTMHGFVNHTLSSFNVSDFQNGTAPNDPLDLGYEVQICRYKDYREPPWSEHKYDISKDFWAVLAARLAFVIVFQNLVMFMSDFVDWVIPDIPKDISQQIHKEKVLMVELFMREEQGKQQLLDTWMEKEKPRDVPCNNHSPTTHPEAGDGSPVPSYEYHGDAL
CRFR2-BP antag: antagonists of CRF-binding protein/CRF-R2 receptor complex | 350,000 compounds, 0.59% hits | HEK293 CRF-R2/CRF-BP, CRF-induced calcium fluorescence | inhibition, % at 11.8 µM;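 active means inhibition of the ligand-induced calcium signal above about 50% at the single tested concentration, limit read from the data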
MPTP inh: blocks calcium-induced mitochondrial swelling | isolated mouse mitochondria, Ca2+ swelling absorbance, 30 min | inhibition, % at 10 µM | 360,000 compounds, 1.4% hits | AID 602449;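 active means inhibition of 50% or more, scaled per plate between neutral and stimulator controls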;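 further: 0% = DMSO wells given calcium and 100% = 1 mM EGTA wells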
ANO1 activ: mouse TMEM16A channel activation, primary screen; Q8BHY3; HEK293 TMEM16A/YFP-H148Q/I152L, iodide quench fluorescence; stronger effect = lower value; B-score at 10 µM; 340,000 compounds, 0.3% hits;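 active means fluorescence-ratio B-score plate-corrected deviation score at least 3 library SD below zero, with starting fluorescence score within 5 deviations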;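 further: channel opened by trigger with iodide after compound preincubation; score built on the fluorescence ratio of max minus min over baseline; more negative score means more quench and so TMEM16A activation or potentiation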
CRFR2-BP ag: agonists of human CRF-binding protein/CRF-R2 receptor complex; HEK293 CRF-R2/CRF-BP, calcium dye fluorescence (FLIPR); percent of saturating CRF peptide response; activation, % at 13.2 µM; 350,000 compounds, 0.46% hits; AID 588473;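 active means activation of at least 50%, plus an integration ratio under a set limit after plate pattern correction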;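 further: plate controls were neutral control wells without compound for no effect and CRF at EC100 for full effect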
An asterisk follows results filed as active; i = inactive; x = not tested or not shown.

SMILES	GRIN3A LBD mod	ANO1 block	CRFR2-BP antag	MPTP inh	ANO1 activ	CRFR2-BP ag
COc1ccc(-c2oc3c(c2C#CC2(O)CCCCC2)C(OC(C)=O)CCC3)cc1 (stereo not drawn)	x	x	x	1	x	x
O=C(N/N=C/c1cc(Br)ccc1OC(=O)c1ccc(Br)cc1)c1ccncc1	1	i	-10	-1	i	2
CCOC(=O)c1c(N)sc2c(NC(C)=O)cccc12	31*	i	11	-1	i	-2
O=[N+]([O-])c1c(Nc2ccccc2O)cc(Cl)c2nonc12	-6	100*	25	1	i	-1
Cc1ccc(S(=O)(=O)Nc2ccccc2N(C)S(=O)(=O)c2ccc(C)cc2)cc1	13*	i	3	2	i	5
CSCSC1=C(C#N)C(c2ccccc2Cl)C(C(C)=O)=C(C)N1 (stereo not drawn)	-9	i	55*	2	i	2
Cc1nc(NC(=O)/C=C/c2ccccc2)sc1C(=O)Nc1ccccc1	21*	i	-29	1	i	0
CN(C)c1ccc(-c2ccnc3c2CC(C)(C(=O)Nc2ccc(F)c(Cl)c2)O3)cc1 (stereo not drawn)	x	x	x	2	x	x
CCOC(=O)C1CCCN(c2c(NCCc3ccc(Cl)cc3)c(=O)c2=O)C1 (stereo not drawn)	0	i	12	0	i	1
Cc1cc(/C=C2\C(=N)N3N=C(CC(=O)N4CCOCC4)SC3=NC2=O)c(C)n1-c1ccccc1	-1	i	-13	-2	i	2
Cc1c(OCC(=O)C(C)(C)C)ccc2c(-c3ccccc3)cc(=O)oc12	1	i	-3	-2	i	0
Cc1ccc(NC(=S)NC(=O)c2ccc(F)cc2)cc1S(=O)(=O)Nc1cccc(Cl)c1	13*	i	-21	1	i	9
COc1ccc(C(=O)c2c(-c3ccc(OC)cc3)oc3ccccc23)cc1	-3	x	1	0	i	8
Cc1ncsc1C(=O)Nc1cccc(C(F)(F)F)c1	27*	i	-7	1	i	-1
O=C(Nc1ccc(Oc2cccnc2)cc1)C1CCN(Cc2cc(Cl)ccc2O)CC1	88*	i	-9	1	i	-1
COc1ccccc1Cc1noc(COc2cccc(C)c2C)n1	22*	i	42	-3	i	1
C[C@@]12CCC=C[C@H]1[C@H](c1ccoc1)N(Cc1ccccc1)C2=O	12*	i	1	0	i	0
CS(=O)(=O)N(CCc1ccccc1)CC(=O)NCc1ccc2c(c1)OCO2	0	i	-3	-2	i	-1
O=C(C(=O)N1CCN(c2ccccc2)CC1)c1cn(CC(=O)N2CCCCCC2)c2ccccc12	1	i	-11	0	i	1
CCCCN1C(=O)C(CC(=O)NCc2cccs2)CC(C(=O)N(C(C)C)C(C)C)=C1C (stereo not drawn)	x	x	-6	0	x	-1
CCOc1cccc(C(=O)NC(=S)Nc2cccc(NC(=O)c3ccccc3Cl)c2)c1	16*	i	-16	1	i	1
C=CCn1c(SCC(=O)Nc2cc(C)on2)nc2sc(C)c(C)c2c1=O	21*	i	32	0	i	1
CC(=O)/C(N=Nc1cccc(C(F)(F)F)c1)=C(\C)O	-3	i	-73	0	i	-8
O=C(CCCCn1c(=O)c2ccccc2n(Cc2ccc(Cl)cc2)c1=O)NCc1ccco1	14*	i	12	-6	i	0
O=C(NC(=S)Nc1c(Cl)ccc2nsnc12)c1ccccc1F	3	i	58*	0	i	-2
SMILES	GRIN3A LBD mod	ANO1 block	CRFR2-BP antag	MPTP inh	ANO1 activ	CRFR2-BP ag
CN(C)C(=O)C1CC(=O)OC12CCCCC2 (stereo not drawn)	0	i	114*	-2	i	-1
Clc1ccc(-c2ccnc(Oc3cc(Cl)ccc3Cl)n2)cc1	7	25*	2	1	i	8
Brc1ccc(-c2csc(-c3c[nH]c4ccccc34)n2)cc1	47*	i	-22	0	i	1
C[C@H](CO)N1C[C@H](C)[C@H](CN(C)S(=O)(=O)c2ccccc2)OCc2cnnn2CCCC1=O	x	x	-8	-1	x	0
Cc1ccc(CNC(=O)CCC(=O)c2cccs2)cc1	3	i	59*	2	i	1
O=C(N/N=C/c1ccc([N+](=O)[O-])o1)c1cc2ccccc2o1	10*	i	-1	4	i	-1
Cc1ccc(C2CC(c3ccc(NS(C)(=O)=O)cc3)=NN2C(=O)c2ccco2)cc1 (stereo not drawn)	-12	i	-19	-1	i	-1
Cc1ccc(S(=O)(=O)N(C)CC(=O)O/N=C(\N)c2ccc([N+](=O)[O-])cc2)cc1	21*	i	-4	4	i	0
CCOc1ccc(OCCC(=O)N2CCN(S(=O)(=O)c3cccc(F)c3)CC2)cc1	2	i	2	-1	i	1
CCc1ccc(/C=C2/SC(=S)N(CCC(=O)NCCCN3CCOCC3)C2=O)cc1	-2	i	-7	3	i	0
O=S(=O)(c1cccc(C(F)(F)F)c1)N1CCC(c2nc3ccccc3[nH]2)CC1	9	i	-56	0	i	-2
CCC(=O)N1CCC1(C)C(=O)Nc1cccc(OC)c1 (stereo not drawn)	x	x	x	-3	x	x
CCn1c2ccccc2c2cc(NC(=O)COC(=O)c3ccc(O)cc3)ccc21	15*	i	3	-1	i	-1
O=C1NCCn2ccc(=O)cc21	0	i	9	1	i	0
CCc1ccc(C2NC(=S)NC3=C2C(=O)N(c2ccccc2OC)C(c2ccc(CC)cc2)N3)cc1 (stereo not drawn)	-7	i	-58	2	i	-4
CC(=O)c1ccc(OC(C)C(=O)OCC(=O)NCCc2ccccc2)cc1 (stereo not drawn)	0	x	7	-1	i	-1
COc1ccc(-c2nc(CN3CCN(c4ccccc4OC)CC3)c(C)o2)cc1	0	i	8	-1	i	0
CN(Cc1cccc(F)c1)C(=O)C1CC(=O)N(Cc2ccco2)C1 (stereo not drawn)	x	x	-10	-2	x	0
CC1(C(=O)NS(=O)(=O)c2ccccc2Cl)CCN1C(=O)c1ccccc1 (stereo not drawn)	x	x	x	0	x	x
O=C(c1ccc(Sc2ccccc2)c([N+](=O)[O-])c1)N1CCOCC1	16*	i	23	1	i	-3
COc1ccc(-c2c(C#Cc3ccsc3)c3cc(-c4ccc5cc[nH]c5c4)ccc3n2C)cc1	12*	x	-2	0	i	6
CCc1cc(C(=O)Nc2nc(-c3ccccn3)cs2)sc1C	0	x	4	2	i	-5
